Test results taken from PubChem BioAssay (NCI).
The panel holds about 83,000 compounds, 20% with a hit somewhere; the sample as a whole holds those more often.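 The endpoint reported here, percent growth, reads 100 for growth as untreated, 0 for no net growth and -100 for all cells dead.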 Unmarked numbers belong to inactive results. Calls of active or inactive are those of the source. Rule for the calls: active = growth percent below 10; inactive = the rest.

Experiments:
Assay in all cases: NCI-60 one-dose screen, 48 h (100 = growth as untreated, 0 = no growth, -100 = all killed)
Conditions in all cases: 10 µM
786-0 renal = test system: 786-0 renal
MALME-3M melanoma = test system: MALME-3M melanoma
SF-268 CNS = test system: SF-268 CNS
SF-295 CNS = test system: SF-295 CNS
UACC-257 melanoma = test system: UACC-257 melanoma
UACC-62 melanoma = test system: UACC-62 melanoma
SK-MEL-28 melanoma = test system: SK-MEL-28 melanoma
SK-MEL-2 melanoma = test system: SK-MEL-2 melanoma
EKVX NSCLC = test system: EKVX NSCLC
SN12C renal = test system: SN12C renal
UO-31 renal = test system: UO-31 renal
TK-10 renal = test system: TK-10 renal
ACHN renal = test system: ACHN renal
CAKI-1 renal = test system: CAKI-1 renal
A498 renal = test system: A498 renal
OVCAR-8 ovarian = test system: OVCAR-8 ovarian
OVCAR-5 ovarian = test system: OVCAR-5 ovarian
IGROV1 ovarian = test system: IGROV1 ovarian
OVCAR-3 ovarian = test system: OVCAR-3 ovarian
HS 578T breast = test system: HS 578T breast

SMILES | growth (786-0 renal) [%] | growth (MALME-3M melanoma) | growth (SF-268 CNS) [%] | growth (SF-295 CNS) [%] | growth (UACC-257 melanoma) | growth (UACC-62 melanoma) [%] | growth (SK-MEL-28 melanoma) | growth (SK-MEL-2 melanoma) [%] | growth (EKVX NSCLC) [%] | growth (SN12C renal) [%] | growth (UO-31 renal) [%] | growth (TK-10 renal) [%] | growth (ACHN renal) [%] | growth (CAKI-1 renal) [%] | growth (A498 renal) [%] | growth (OVCAR-8 ovarian) [%] | growth (OVCAR-5 ovarian) [%] | growth (IGROV1 ovarian) [%] | growth (OVCAR-3 ovarian) [%] | growth (HS 578T breast) [%]
Fc1ccc(/C=C/c2nc3ccccc3n3c(-c4ccc(Cl)cc4)nnc23)cc1 | 73.4 | 7.93% (active) | 78 | 128 | 96.7% | 70.2 | 89.1% | 102 | 74.6 | 78.1 | 53.3 | 112 | 47.5 | 62.3 | 111 | 72.6 | 96.3 | 72.2 | 76.9 | 80.5
COc1cc2oc(-c3cccc(C(=O)Nc4ccc(Cl)cc4)c3)cc(=O)c2c(OCCNC(=O)[C@@H](N)CO)c1OC | 48.4 | -56.9% (active) | 69.9 | 99.4 | -67.8% (active) | 38.8 | -74.9% (active) | 78.5 | 54.7 | 43.9 | 91.1 | 138 | 99.4 | 45.9 | 177 | 26.3 | 60.9 | 57.9 | 89.5 | 53.8
COc1ccc(Cc2nn(CC(=O)N/N=C/c3ccc([N+](=O)[O-])cc3)c(=O)c3c(C)noc23)cc1 | 26.3 | 53% | 77.7 | 92.7 | 92.8% | 73.9 | 80.3% | 99.1 | 86.6 | 39 | 63 | 101 | 47.7 | 53.2 | 111 | 56.6 | 90.2 | 82.9 | 45.1 | 48.8
